# Most compounds without a hit are left out; they make up all but 3.6% or so of the library.
# Rango-impB inh: qHTS Assay for Inhibitors of Rango (Ran-regulated importin-beta cargo) - Importin beta complex formation; Rango CFP/YFP FRET sensor + importin beta, 45 min; Importin subunit beta-1 (Homo sapiens), Q14974; actives 0.031% (n = 340,000); Potency, µM (series often up to 92.2 µM), without a hit: top-dose inhibition of complex formation; calls by dose curve;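 also: potency is read from the fitted curve at half-maximal effect; 0% = DMSO wells and 100% = buffer wells lacking importin beta; nearly all actives have a fitted effect of over 15% in size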
#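 FRET biosensor (snurportin 1 IBB flanked by EYFP and cerulean), 50 nM, with compound 5 min, then 0.125 microM importin beta in PBS, 1 mM DTT, 0.02% Tween-20, 0.1% BSA. CFP/YFP ratio read after 45 min at room temperature; pre-read flags interference.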
# KAT2A inh: qHTS Assay for Inhibitors of GCN5L2 | Histone acetyltransferase KAT2A (Homo sapiens), Q92830 | GCN5L2 HAT assay, ThioGlo1 CoA-SH fluorescence | Potency, µM (top dose mostly 58.9 µM), for inactives: at the top dose activity change, negative = inhibition, hits mostly inhibitors | actives 0.21% (n = 390,000) | AID 504327, 2011; also: potency is read from the fitted curve at half-maximal effect; % is scaled to controls: 0 for no effect and ±100 for the full control effect
#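 Fluorescence readout, Ex340nm/Em540nm: ThioGlo1 (50uM final) reacts with free CoA thiol released as 20nM GCN5L2 acetylates H3(1-25) peptide (75uM) using acetyl-CoA (70uM). Compound and enzyme sat 15 min beforehand; 20 min room-temperature reaction.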
# Rango dissoc inh: qHTS Assay for Inhibitors of RanGTP induced Rango (Ran-regulated importin-beta cargo) - Importin beta complex dissociation; Potency, µM (series often up to 46.1 µM), for the others: top-dose activity change, negative = inhibition; Biochemical FRET Rango-importin beta, RanGTP-induced dissociation; actives 0.071% (n = 340,000); Snurportin-1 (Homo sapiens) + GTP-binding nuclear protein Ran (Homo sapiens) + Importin …; calls by dose curve; also: potency is read from the fitted curve at half-maximal effect; % of control where 0% means no effect; nearly all actives have a fitted effect of over 45% in size
#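 Compounds preincubate 5 min with complex of recombinant Rango and importin beta in PBS with 1 mM DTT. Ran (0.6 uM) loaded with 2 mM GTP plus 0.2 uM RCC1 starts dissociation; FRET is recorded 45 min later.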
# PI5P4Ka inh: qHTS for Inhibitors of phosphatidylinositol 5-phosphate 4-kinase (PI5P4K) | actives 1.2% (n = 330,000) | AID 652105, 2013 | PI5P4Kalpha enzyme, ADP-Glo luminescence, 60 min; hits give low values | max response, % | Phosphatidylinositol 5-phosphate 4-kinase type-2 alpha (Homo sapiens), P48426; active = max response of -50% or lower; inconclusive = between -30% and -50%; inactive = -30% or higher; also: value at the top dose of about 77 µM; % is scaled to controls: 0 for no effect and ±100 for the full control effect
#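 Reactions run in 0.038 M HEPES pH 7.4, 0.28 mM EGTA, 0.1% CHAPS and 5% DMSO, with PI5P4Kalpha, substrate, compound and 5 microM ATP final, one hour at room temperature. Readout is ADP-Glo luminescence.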
# PLK1 PBD block: qHTS for Inhibitors of PLK1-PDB (polo-like kinase 1 - polo-box domain): Primary Screen; actives 2.8% (n = 360,000); Serine/threonine-protein kinase PLK1 (Homo sapiens), P53350; Plk1 PBD binding of FITC phosphopeptide, fluorescence polarization; AID 720504, 2013; Potency, µM, inactives show max response, negative = inhibition, most hits filed as inhibitors; also: potency is read from the fitted curve at half-maximal effect; series mostly up to about 57 µM; % is scaled to controls: 0 for no effect and ±100 for the full control effect; nearly all actives have a fitted effect of over 65% in size
# VDR inh: Inhibitors of the vitamin D receptor (VDR): qHTS; Potency, µM, for the others: max response, negative = inhibition, usual class: inhibitors; Vitamin D3 receptor (Homo sapiens), P11473; VDR-SRC2-3 peptide fluorescence polarization, 2 h; actives 0.93% (n = 400,000); AID 504847, 2011; also: potency is read from the fitted curve at half-maximal effect; % is scaled to controls: 0 for no effect and ±100 for the full control effect
# Target sequence (P11473 whole entry, looked up): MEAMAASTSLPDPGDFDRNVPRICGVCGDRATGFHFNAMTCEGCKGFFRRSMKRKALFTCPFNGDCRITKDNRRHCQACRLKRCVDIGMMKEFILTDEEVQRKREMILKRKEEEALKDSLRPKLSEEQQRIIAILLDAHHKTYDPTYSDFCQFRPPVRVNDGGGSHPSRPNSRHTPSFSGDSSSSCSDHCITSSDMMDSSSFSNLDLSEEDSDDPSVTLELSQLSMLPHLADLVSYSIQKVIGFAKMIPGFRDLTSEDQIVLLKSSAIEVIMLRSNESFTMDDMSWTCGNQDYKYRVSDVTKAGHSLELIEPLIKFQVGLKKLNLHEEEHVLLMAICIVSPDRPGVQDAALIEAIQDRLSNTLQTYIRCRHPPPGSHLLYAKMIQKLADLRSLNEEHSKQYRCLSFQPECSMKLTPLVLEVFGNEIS
#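 Signal is fluorescence polarization, reporting how far test compounds block the interaction of VDR with the SRC2-3 coregulator peptide after a 2 h room-temperature incubation.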
# VDR confirm: qHTS for Inhibitors of the vitamin D receptor (VDR): Hit Validation in Primary Screen | shares compounds with VDR inh | VDR-coactivator inhibition assay, qHTS confirmation | Potency, µM, actives largely listed as inhibitors | actives 89% (n = 840) | AID 602199, 2012; also: potency is read from the fitted curve at half-maximal effect
# VDR FP fluor: qHTS for Inhibitors of the vitamin D receptor (VDR): Hit Validation using a Fluorescein Assay | shares compounds with VDR inh | VDR-coactivator binding, fluorescein fluorescence polarization | Potency, µM (titrated, usually from 57.1 µM), for inactives: at the top dose activity change, negative = inhibition, hits mostly inhibitors | actives 48% (n = 840) | AID 602200, 2012; also: potency is read from the fitted curve at half-maximal effect
# VDR bla reporter: qHTS for Inhibitors of the vitamin D receptor (VDR): Hit Validation using a Beta-Lactamase Assay. shares compounds with VDR inh. actives 23% (n = 840). VDR beta-lactamase reporter cells, FRET ratio; cells co-treated with VDR agonist LG190178. AID 602202, 2012. Potency, µM (top dose mostly 46.1 µM), inactives show at the highest dose activity change, negative = inhibition, actives largely listed as inhibitors; also: potency is read from the fitted curve at half-maximal effect; % is scaled to controls: 0 for no effect and ±100 for the full control effect
# VDR cytotox: qHTS for Inhibitors of the vitamin D receptor (VDR): Hit Validation using a Cytotoxicity Assay; shares compounds with VDR inh; cytotoxicity counter-screen, cell viability, qHTS; Potency, µM (titrated, usually from 48.3 µM), for the others: at the top dose activity change, negative = cytotoxicity, usual class: cytotoxic; actives 18% (n = 840); AID 602204, 2012;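 also: potency is read from the fitted curve at half-maximal effect; plate controls were DMSO for no effect and high-concentration cycloheximide for full effect; nearly all actives have a fitted effect of over 75% in size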
# ADP-Glo interf: qHTS for Inhibitors of PI5P4K: ADP-Glo counter assay. shares compounds with PI5P4Ka inh. ADP-Glo detection counter-screen, luciferase luminescence, no enzyme. Potency, µM (titrated, usually from 76.9 µM), for the others: top-dose activity change, negative = inhibition, most hits filed as inhibitors. 1,100 tested, under 10 active. AID 743285, 2014
# TbPYK inh: qHTS of Trypanosoma Brucei Inhibitors: Confirmatory Assay for Cherry-picked Compounds. shares compounds with PLK1 PBD block. recombinant TbPYK, Kinase-Glo ATP luminescence. Potency, µM (top dose mostly 76.9 µM), for inactives: at the highest dose activity change, negative = inhibition, most hits filed as inhibitors. actives 67% (n = 890). AID 720569, 2013; also: potency is read from the fitted curve at half-maximal effect; % is scaled to controls: 0 for no effect and ±100 for the full control effect; nearly all actives have a fitted effect of over 70% in size
# TbPYK ADP-Glo: qHTS of Trypanosoma Brucei Inhibitors: Orthogonal Assay for Cherry-picked Compounds | shares compounds with PLK1 PBD block | recombinant TbPYK, ADP-Glo luminescence, 60 min | Potency, µM (top dose mostly 76.9 µM), for inactives: at the top dose activity change, negative = inhibition, most hits filed as inhibitors | actives 62% (n = 890) | AID 720584, 2013; also: potency is read from the fitted curve at half-maximal effect; % is scaled to controls: 0 for no effect and ±100 for the full control effect; nearly all actives have a fitted effect of over 75% in size
# An asterisk follows results filed as active; ? = inconclusive; . = no result given. Unless noted, calls follow the shape of the dose curve; as a rule, active = well fitted curve in the direction sought with a large enough effect; inconclusive = small, poorly fitted or top-dose-only effect, or another doubt; inactive = no such curve, though single readings can be large; an effect the other way counts as inactive or inconclusive.
SMILES,Rango-impB inh,KAT2A inh,Rango dissoc inh,PI5P4Ka inh,PLK1 PBD block,VDR inh,ADP-Glo interf,others
COC(=O)C1=C(c2ccc(F)cc2F)C[C@@H]2CC[C@H]1N2C(=O)NC1Cc2ccccc2C1,?,-8.4%,0.0%,-84.4*,-13.5%,-19.6%,-1.7%,
C/C(=N\NC(=O)c1ccncc1)c1c(O)n(-c2ccccc2)c(=O)[nH]c1=O,2.8%,-9.2%,-20.3%,-10.0,-18.0%,-7.6%,.,
COc1ccc(N2C(=O)NC(=O)/C(=C\c3cn(C)c4ccccc34)C2=O)cc1,-0.3%,-26.7%,9.0%,-5.2,-0.7%,-4.0%,.,
COc1ccc(N2C(=O)/C(=C/C=C/c3ccccc3[N+](=O)[O-])C(=O)NC2=S)cc1,-0.7%,?,7.1%,-91.2*,1.34µM*,22.4µM*,.,VDR confirm=3.36*;VDR FP fluor=?;VDR bla reporter=?;VDR cytotox=-20.8%;TbPYK inh=11.2µM*;TbPYK ADP-Glo=25.1µM*
CC/C=C\C/C=C\C/C=C\C/C=C\C/C=C\CCCC(=O)NCCO,.,.,.,.,.,-5.2%,.,
COc1ccc(C(c2nnnn2-c2ccc3c(c2)OCCO3)N2CCC(n3c(=O)[nH]c4ccccc43)CC2)cc1 (stereo not given),.,.,.,-2.6,-3.3%,.,4.2%,

# Screens as filed in PubChem BioAssay.
